Source: PubChem
This is a sample that favours compounds with a hit; in the whole collection about 2.4% have one here.
D2 PAM-1: D2 dopamine receptor (human) potentiation | HEK293 T-REx D2, calcium flux, EC20 dopamine potentiation | potentiation, % at 10 µM | 0.34% of 340,000 active;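 active = potentiation over 3 SD above the plate norm, cut at about 30% in these data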; also: 0% is about no effect
Target sequence (P14416 whole entry, looked up): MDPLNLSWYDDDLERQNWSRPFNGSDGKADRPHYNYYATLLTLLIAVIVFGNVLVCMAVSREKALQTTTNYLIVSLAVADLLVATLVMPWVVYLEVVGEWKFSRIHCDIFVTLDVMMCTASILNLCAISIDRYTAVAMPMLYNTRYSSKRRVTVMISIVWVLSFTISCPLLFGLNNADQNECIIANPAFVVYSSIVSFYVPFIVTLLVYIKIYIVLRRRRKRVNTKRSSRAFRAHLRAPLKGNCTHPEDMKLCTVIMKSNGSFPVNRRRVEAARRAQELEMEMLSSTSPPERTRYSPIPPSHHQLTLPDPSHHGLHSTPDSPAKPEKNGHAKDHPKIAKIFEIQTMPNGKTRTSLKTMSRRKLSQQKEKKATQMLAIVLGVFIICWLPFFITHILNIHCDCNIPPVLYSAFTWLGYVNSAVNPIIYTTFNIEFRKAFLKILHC
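Using a no-wash calcium dye in inducible, force-coupled HEK293 Trex cells expressing D2, we tracked fluorescence each second for 180 s after compound, then for 180 s after EC20 dopamine to detect augmented signalling.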
D2 antagonist: antagonists of human D2 dopamine receptor | P14416 | inhibition, % at 10 µM | HEK293 TREx D2 cells, calcium flux, dopamine EC80 | 2% of 340,000 active; in the data active = inhibition above about 30%; inactive = below that, where a call was filed; also: 0% is about no effect
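Dopamine at EC80 is the agonist stimulus; test compounds precede it by 180 s. Calcium flux read kinetically in a force-coupled, inducible HEK293 T-REx D2 cell line.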
D2 ag-1: agonists of human D2 dopamine receptor; P14416; HEK293 T-REx D2 cells, calcium flux agonist mode; activation, % at 2 µM; 0.53% of 340,000 active;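 active = activation over 3 SD above normal in the single-dose calcium agonist read, cut at about 30% in these data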; also: 0% is about no effect
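Calcium-flux readout, 1 cycle/sec over 180 s following compound pin transfer, in inducible HEK293 Trex D2 cells (force-coupled); dopamine controls included. Positive calcium responses during this window marked compounds as potential agonists.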
D2 ag-2: agonists of human D2 dopamine receptor (beta-arrestin) | P14416 | DiscoveRx PathHunter D2 beta-arrestin, luminescence, 90 min; 100% = 57 uM dopamine signal | activation, % (no concentration beside the values) | 0.084% of 360,000 active; in the data active = activation above about 40%; inconclusive = between about 15% and that limit
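Agonist mode: compounds alone added to overnight-plated D2 PathHunter cells for 90 min at 37 C, with 57 uM final dopamine (EC100) defining full response. Beta-arrestin recruitment detected by chemiluminescent reagent, read after 1 h at ambient temperature.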
D2 PAM-2: positive allosteric modulators of human D2 dopamine receptor; 0.23% of 360,000 active; P14416; DiscoveRx D2 beta-arrestin cells, luminescence, 90 min; 100% = 57 uM dopamine signal; potentiation, % (test concentration not listed); in the data active = potentiation above about 50%; inconclusive = mostly about 30% to 49%
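D2 cells co-treated with compound plus 50 nM dopamine (EC20) for 90 min at 37 deg C to detect potentiation. Beta-arrestin recruitment was read as enzyme-fragment luminescence after 1 h at ambient temperature. Full response was set by 57 uM dopamine.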
* = called active by the depositor; ? = inconclusive; / = no result shown.

SMILES	D2 PAM-1	D2 antagonist	D2 ag-1	D2 ag-2	D2 PAM-2
CCOC(=O)c1cccc(NS(=O)(=O)c2cc3c(cc2C)NC(=O)CO3)c1	6	/	0	/	/
Cc1c(C(=O)N2CCCC2)sc(NC(=O)c2ccc(Cl)cc2)c1C#N	-24	91*	0	-1	-9
O=C(NCc1cccc(C(F)(F)F)c1)c1csc([C@@H]2C[C@H](O)[C@@H](CO)O2)n1	/	/	/	-2	-13
Cc1sc2nc(CSc3ccccc3)nc(N3CCN(C)CC3)c2c1C	-37	90*	1	-3	-32
Cc1cc(C(=O)NCc2ccc(S(N)(=O)=O)cc2)c(C)o1	-4	30*	0	-2	-4
Cc1ccc(-n2nc(C)c3c(C(F)(F)F)cc(-c4cccnc4)nc32)cc1C	3	/	1	/	/
Cc1cccc(Cn2c(SCc3ccc(C(=O)NCc4ccccc4F)cc3)nc3ccncc32)c1	2	/	1	/	/
COc1ccc(OCC(=O)OCC(=O)NCc2ccco2)cc1	-5	2	1	-4	-5
CSc1cccc(NC(=O)COC(=O)C2CCN(S(=O)(=O)c3ccccc3)CC2)c1	6	4	0	1	-2
COc1ccc(-c2nnc(SCC(=O)c3ccc(NC(C)=O)cc3)o2)cc1OC	12	/	0	/	/
COc1cc(CNc2cccc(C(=O)O)c2)cc(Br)c1OCC(=O)NC(C)(C)C	9	60*	-1	-1	4
COc1cccc(CNC(=O)C2CCN(S(=O)(=O)c3ccc4c(c3)CCCN4C(C)=O)CC2)c1	-6	/	-1	/	/
Cc1ccc2[nH]c3c(c2c1)CN(C(=O)CN1CC(C)OC(C)C1)CC3 (stereo unspecified)	-4	5	2	0	15
CC(C)CCN1CCN(Cc2cccs2)CC1CCO (stereo unspecified)	-20	31*	14	1	-18
CCc1ccc(NC(=O)NNC(=O)CCc2ccccc2)cc1	6	-5	0	-2	5
Cc1nnc2c(N3CCN(c4ccccc4F)CC3)nc3ccccc3n12	-5	/	0	/	/
COCCNC(=O)/C(C#N)=C/c1ccc(N2CCOCC2)o1	0	-12	13	-3	-25
Cc1c(Cl)c(C(=O)NNC(=S)NCc2ccco2)nn1C	2	35*	0	-1	-1
CC1=C(C(N)=O)C(c2cccc(Br)c2)n2nc(SCc3ccccc3)nc2N1 (stereo unspecified)	-1	/	0	/	/
COc1cccc(C(=O)NC2CC3CCCC(C2)N3CC(=O)Nc2ccccc2C(F)(F)F)c1 (stereo unspecified)	-16	-21	1	1	-5
Oc1ccc(-c2nccc(-c3ccc(Cl)cc3Cl)n2)cc1	95*	6	-1	0	-3
O=C(c1ccc2c(=O)n3c(nc2c1)CCCCC3)N1CCN(c2ccc(F)cc2)CC1	3	0	0	-1	2
N/C(=N\OS(=O)(=O)c1ccccc1)c1ccncc1	2	0	-1	?	96*
CC(CNC(=O)CC[C@H]1O[C@@H](n2ccc(=O)[nH]c2=O)[C@H](O)[C@@H]1O)c1ccccc1 (stereo partly specified)	/	/	/	-4	-3
Cc1ccccc1C(=O)N1CCC(C(=O)N(CC(C)C)c2c(N)n(CC(C)C)c(=O)[nH]c2=O)CC1	7	-24	0	-1	-1
SMILES	D2 PAM-1	D2 antagonist	D2 ag-1	D2 ag-2	D2 PAM-2
Cc1ccc(N2CC(NC(=O)c3ccco3)CC2=O)cc1C (stereo unspecified)	2	/	/	/	/
COc1cc(C(=O)Nc2ccc(S(=O)(=O)NC(C)C)cc2)cc(OC)c1OC	0	31*	0	2	-6
COc1cc(Cl)c(C)cc1NC(=O)CC1SC(N2CCOCC2)=NC1=O (stereo unspecified)	-23	99*	-1	0	-4
COc1ccc(Br)cc1CN1CCCC(C(=O)N2CCCCCC2)C1 (stereo unspecified)	-6	32*	1	-4	-35
COc1ccc(/C=C2/CCC(CN3CCOCC3)C2=O)cc1 (stereo unspecified)	/	/	/	-9	-25
Cc1cccc(NC(=O)c2cn(-c3ccccc3)nc2-c2ccccc2)c1	-19	40*	-1	-5	-26
COc1cc(C(=O)Nc2ccc(S(=O)(=O)NC(C)(C)C)cc2)cc(OC)c1OC	-1	-22	0	1	-2
CCCN(CC(=O)Nc1ccc(Cl)cc1Cl)C(=O)CC(NC(C)=O)c1ccccc1 (stereo unspecified)	0	-10	0	-4	-48
CCC(C)c1ccccc1OCCOCCN1CCCC1 (stereo unspecified)	-17	54*	-2	1	-27
